ChEMBL document CHEMBL3988442, “University of Dundee, Small-Polar-MMV Screening Library” (2021)

What follows are compounds tested against T1, Arginase-2, mitochondrial (Homo sapiens) (UniProt P78540) (assay: in vitro enzyme assay to detect the production of urea directly proportional to the activity of Arginase II). Conditions: 30 µM.
T1 sequence (whole entry): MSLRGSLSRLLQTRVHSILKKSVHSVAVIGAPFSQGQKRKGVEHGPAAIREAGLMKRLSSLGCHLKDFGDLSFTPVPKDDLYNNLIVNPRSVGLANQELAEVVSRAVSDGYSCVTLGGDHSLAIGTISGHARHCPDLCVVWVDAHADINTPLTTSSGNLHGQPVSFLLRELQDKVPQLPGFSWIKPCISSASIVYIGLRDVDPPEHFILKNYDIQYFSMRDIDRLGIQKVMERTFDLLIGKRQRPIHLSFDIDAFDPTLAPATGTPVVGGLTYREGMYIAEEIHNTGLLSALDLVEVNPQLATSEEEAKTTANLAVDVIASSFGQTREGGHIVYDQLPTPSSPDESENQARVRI
Assay type: functional
Design: scale not given: in the data most compounds retested in dose-response had high values

Compound	Percent Effect [%]
CNC(=O)[C@@H]1CCO[C@@H]2CCN(CCc3ccccc3)C[C@H]21	8.11
Cc1cnc(C(=O)N2CCCC(c3nccn3Cc3cscn3)C2)cn1 (stereo not given)	-5.95
O=c1[nH]c2c(c(=O)n1C1CCCCC1)CCC2NCc1ccccc1 (stereo not given)	9.19
COCCCC1CCCN(C(=O)CCc2csc(N)n2)C1 (stereo not given)	3.78
COc1cccc(C(=O)N2C[C@@H](C(=O)O)[C@H](c3ccccc3C)C2)c1	5.95
NC(=O)CN1CCC(c2cncc(-c3cccc(Cl)c3)n2)CC1	2.7
CN(Cc1ccco1)[C@@H]1CN(Cc2nccn2C)[C@@H]2CCCO[C@H]12	11.3
COc1ccc(CNCc2nnc3n2CC(C(F)(F)F)CC3)cc1 (stereo not given)	9.19
CC(C)C(NC(=O)Cn1nc2c(cc1=O)CCCC2)C(=O)O (stereo not given)	7.03
OC(CN(Cc1ccccc1)Cc1cccnc1)c1cccs1 (stereo not given)	-5.95
CN(CC(=O)N1CCCC1c1noc(C2CC2)n1)C1CC1 (stereo not given)	5.95
COCCC(=O)NCC1COc2cc(OC)ccc2C1 (stereo not given)	5.95
Cc1nc(NCC2CC2)nc2c1COCC21CCN(C(=O)NC(C)C)C1 (stereo not given)	7.03
CCS(=O)(=O)CC(=O)N1CCCC1c1noc(C2CC2)n1 (stereo not given)	2.7
O=C(Cn1nc2c(cc1=O)CCCC2)NC(Cc1ccccc1)C(=O)O (stereo not given)	-13.5
CC(C)(C)OC(=O)Cn1cccc(S(=O)(=O)N2CCCCCC2)c1=O	5.95
Cc1ccc([C@@H]2CN(S(=O)(=O)c3ccccc3)C[C@H]2N(C)C)cc1	3.78
CCc1nc(C)c(C(=O)NCC2COc3cc(OC)ccc3C2)o1 (stereo not given)	5.95
Cc1ccc(-c2nc(CN3CC(n4nc(C)cc4C)C3)no2)cc1	3.78
CNC(=O)[C@H]1C[C@@H]2CN(C(=O)c3ccncc3)C[C@@H]2N1S(C)(=O)=O	4.87

Compound	Percent Effect [%]
CN(C)c1ncccc1CN1CCOC(C(=O)Nc2ccccc2)C1 (stereo not given)	1.62
CN1CCC(N(Cc2ccccc2F)C(=O)NCc2ccncc2)CC1	5.95
O=C(COC1CCCC1)N1CCCC1c1noc(C2CC2)n1 (stereo not given)	5.95
CC(C)CN1CCC(NC(=O)c2ccc(F)cc2Cl)CC1	5.95
CCc1cc(CNC(=O)N2CCN(c3nc(C)c(C)s3)CC2)on1	3.78
COCCN1CCC(c2cncc(-c3cccc(Cl)c3)n2)CC1	5.95
CC(C)(C)OC(=O)Cn1cccc(S(=O)(=O)N2CCCC2)c1=O	7.03
O=C(Cn1nc2c(cc1=O)CSCC2)N[C@@H](Cc1ccccc1)C(=O)O	11.3
COc1ccc(C2SC(C)=Nc3c2c(=O)[nH]n3C2CCCC2)cc1O (stereo not given)	2.7
O=C(c1coc(CN2CCN(c3ccccc3F)CC2)n1)N1CCCC1	3.78
CC[C@@H](NC(C)=O)C(=O)NCc1cccnc1Oc1ccccc1OC	4.87
CC(C)(C)n1cc(NC(=O)C2CN(Cc3ccccc3)CCO2)cn1 (stereo not given)	0.54
COc1ccc(C(=O)N2C[C@@H](C(=O)O)[C@H](c3ccccc3)C2)c(O)c1	9.19
CN(Cc1ccncc1)C1CC2(CCN(Cc3ccccn3)CC2)C1	5.95
c1ccc(OC2COC3(CCN(Cc4ccccn4)CC3)C2)cc1 (stereo not given)	0.54
O=C(Cn1nc2c(cc1=O)CCCC2)NC(C(=O)O)c1ccccc1 (stereo not given)	-2.7
c1ccc(O[C@H]2CO[C@@]3(CCN(Cc4ccc5c(c4)OCO5)C3)C2)nc1	7.03
COc1ccc2c(c1)OCC(CNC(=O)NC(C)(C)C)C2 (stereo not given)	5.95
COc1ccc(C(=O)N2C[C@@H](C(=O)O)[C@H](c3ccccc3)C2)c(C)c1	-7.03
CCCS(=O)(=O)CC(=O)N1CCCC1c1noc(C2CC2)n1 (stereo not given)	7.03
